Laboratory results reported in PubChem BioAssay (Tox21).
Several values for one entry are separate records, joined by “and”; a condition that tells them apart may be missing. Identical values can stand only once. Records with an inconclusive call do not appear. A call without a number means that no potency is given here. A structure can be active in one record and inactive in another. Activity calls are given as the source filed them. Unless noted, the call rests on the fitted dose curve; in most records, active means well fitted curve in the direction sought with a large enough effect in the repeat runs; inconclusive means weak or mixed curves; inactive means no such curve, though single readings can be large; an effect the other way counts as inactive or inconclusive.

Assays:
[1] = A CellTox Green Cytotoxicity Assay to monitor cytotoxicity in HepG2 cells - 8 hour (AID 1224890); further: nearly all actives have a fitted effect of over 45% in size
How it was run: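 Cells and non-lytic dye reagent are dispensed together (600 HepG2 cells/well) and incubated 5 h before DMSO compound transfer. Kinetic fluorescence is then recorded in the same wells during 40 h at 37 C.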

[2] = qHTS assay to identify small molecule antagonists of the estrogen receptor alpha (ER-alpha) signaling pathway using the BG1 cell line in the presence of 0.1 nM 17-beta-estradiol - cell viability counter screen (AID 1259241); further: nearly all actives have a fitted effect of over 40% in size
How it was run: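 Viability in VM7Luc4E2 cells after 22 hr compound exposure under 0.1 nM 17beta-estradiol stimulation, by CellTiter-Fluor.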

[3] = qHTS assay to identify small molecule antagonists of the androgen receptor (AR) signaling pathway using the MDA cell line in the presence of 0.5 nM R1881 - cell viability counter screen (AID 1259242); further: nearly all actives have a fitted effect of over 45% in size
How it was run: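 Steps: plate MDA-kb2 cells, rest 5 hr at 37C without CO2; pin in compounds in DMSO; add R1881 to 0.5 nM final; incubate 16 hr; add CellTiter-Fluor, 30 min; read fluorescence.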

[4] = biological target: Estrogen receptor (Homo sapiens) (UniProt P03372); assay: qHTS assay to identify small molecule antagonists of the estrogen receptor alpha (ER-alpha) signaling pathway using the BG1 cell line in the presence of 0.1 nM 17-beta-estradiol (AID 1259244); further: nearly all actives have a fitted effect of over 50% in size
Sequence of Estrogen receptor (Homo sapiens) (P03372 whole entry, looked up): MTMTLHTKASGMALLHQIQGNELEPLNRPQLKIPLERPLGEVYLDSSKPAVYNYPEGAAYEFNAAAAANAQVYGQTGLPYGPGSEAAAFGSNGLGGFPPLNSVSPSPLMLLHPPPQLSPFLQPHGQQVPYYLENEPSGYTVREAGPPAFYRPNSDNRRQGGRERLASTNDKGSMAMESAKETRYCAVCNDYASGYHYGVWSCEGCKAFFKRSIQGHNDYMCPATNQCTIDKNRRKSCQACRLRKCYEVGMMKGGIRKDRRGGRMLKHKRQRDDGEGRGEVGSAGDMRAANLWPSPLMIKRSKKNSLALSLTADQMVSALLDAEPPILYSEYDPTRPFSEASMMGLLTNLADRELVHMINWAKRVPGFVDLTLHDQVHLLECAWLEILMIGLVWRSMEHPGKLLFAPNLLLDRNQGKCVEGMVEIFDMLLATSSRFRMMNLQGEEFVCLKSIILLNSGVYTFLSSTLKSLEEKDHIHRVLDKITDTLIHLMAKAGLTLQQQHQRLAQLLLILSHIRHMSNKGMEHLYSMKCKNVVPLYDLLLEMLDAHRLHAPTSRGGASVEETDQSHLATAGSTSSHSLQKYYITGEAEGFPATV
How it was run: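 Antagonist mode: compounds in DMSO are pinned onto VM7Luc4E2 reporter cells, 0.1 nM final 17beta-estradiol is added, and after 22 h at 37C luciferase luminescence is measured with ONE-Glo.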

[5] = qHTS assay to identify small molecule HDAC inhibitors (AID 1259364);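 further: wild-type HCT-116 cells with endogenous class I/II HDAC activity; top concentration of the series differs between compounds; nearly all actives have a fitted effect of over 45% in size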
How it was run: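 Cells (HCT-116, wild type) are seeded at 1,500 per well, incubated overnight, treated with compound in DMSO for 2 hr, then developed with HDAC-Glo I/II reagent for 30 min at room temperature.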

[6] = qHTS assay to identify small molecule HDAC inhibitors - cell viability counter screen (AID 1259365); further: series mostly up to about 92 µM; nearly all actives have a fitted effect of over 50% in size
How it was run: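 Cytotoxicity was gauged in wild-type HCT-116 cells after a brief 2hr treatment with DMSO-dissolved compounds at 37C and 5% CO2, using CellTiter-Glo luminescence developed for 30min at room temperature.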

[7] = qHTS assay to identify small molecule agonists of the sonic hedgehog signaling (Shh) pathway - cell viability counter screen (AID 1259366); further: nearly all actives have a fitted effect of over 50% in size
How it was run: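 Stable Gli1-Luc NIH/3T3 clone, 2,000 cells/well. Compound exposure 24hr at 37C. Read-out: CellTiter-Fluor fluorescence.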

[8] = qHTS assay to identify small molecule antagonists of the sonic hedgehog signaling (Shh) pathway - cell viability counter screen (AID 1259367); further: nearly all actives have a fitted effect of over 55% in size; further: potency means the concentration at half of the fitted maximal effect
How it was run: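 Fluorescence read-out (CellTiter-Fluor, 1 hr at 37C) taken after 23 hr compound treatment of 3T3 Gli1-Luc cells stimulated with conditioned medium. Cells were seeded at 2,000 per well and pre-incubated 4 hr.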

[9] = qHTS assay to identify small molecule agonists of the sonic hedgehog signaling (Shh) pathway (AID 1259368; calls by dose curve;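 further: NIH/3T3-derived 3T3Gli1-Luc cells carrying a stable Gli1-driven firefly luciferase reporter; series mostly up to about 92 µM; nearly all actives have a fitted effect of over 15% in size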)
How it was run: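 Cells of a mouse NIH/3T3 clone stably expressing luciferase under the Gli1 transcriptional response element are exposed to test chemicals for 24 hr at 37 C. Pathway activation is detected as a rise in luminescence.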

[10] = qHTS assay to identify small molecule antagonists of the sonic hedgehog signaling (Shh) pathway (AID 1259369; calls by dose curve; further: nearly all actives have a fitted effect of over 45% in size; further: potency means the concentration at half of the fitted maximal effect)
How it was run: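 Cells are plated and held 4hr at 37 C, compounds (DMSO) are pinned in, conditioned medium is added to stimulate the pathway, and after 24hr luciferase reagent is added for 30min before luminescence is read.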

[11] = biological target: Estrogen receptor beta (Homo sapiens) (UniProt Q92731); assay: qHTS assay to identify small molecule agonists of the estrogen receptor beta (ER-beta) signaling pathway (AID 1259377; active means well fitted activation curve with a large enough effect in the signal ratio in the repeat runs, not every such curve was filed as active; the % refers to the signal ratio)
Sequence of Estrogen receptor beta (Homo sapiens) (Q92731 whole entry, looked up): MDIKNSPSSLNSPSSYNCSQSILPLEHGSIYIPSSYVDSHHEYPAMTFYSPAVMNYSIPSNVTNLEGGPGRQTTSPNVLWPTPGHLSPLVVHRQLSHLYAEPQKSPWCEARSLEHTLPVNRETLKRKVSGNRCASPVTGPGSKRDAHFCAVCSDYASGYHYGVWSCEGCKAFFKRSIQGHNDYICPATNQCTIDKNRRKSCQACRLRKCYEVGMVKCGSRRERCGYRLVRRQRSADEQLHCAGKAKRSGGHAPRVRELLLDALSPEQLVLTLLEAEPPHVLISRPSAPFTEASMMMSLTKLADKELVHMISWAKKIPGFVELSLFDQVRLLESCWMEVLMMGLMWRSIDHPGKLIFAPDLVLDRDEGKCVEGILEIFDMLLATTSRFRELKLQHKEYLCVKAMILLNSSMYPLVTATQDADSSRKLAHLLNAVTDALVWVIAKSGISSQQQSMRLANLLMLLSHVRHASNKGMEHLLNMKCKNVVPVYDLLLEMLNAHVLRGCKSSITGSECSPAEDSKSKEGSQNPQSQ
How it was run: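 Measured by fluorescence intensity from a B/G FRET beta-lactamase substrate (2 h, room temperature) in ER-beta-UAS-bla HEK293T cells treated with DMSO-dissolved compounds for 16 hr at 37C and 5% CO2.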

[12] = biological target: Estrogen receptor beta (Homo sapiens) (UniProt Q92731); assay: qHTS assay to identify small molecule antagonists of the estrogen receptor beta (ER-beta) signaling pathway (AID 1259378; active means well fitted inhibition curve with a large enough effect in the signal ratio in the repeat runs, not every such curve was filed as active; the % refers to the signal ratio; further: potency means the concentration at half of the fitted maximal effect)
How it was run: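 ER-beta-UAS-bla HEK293T cells in 2% charcoal-stripped FBS medium treated with compound plus 1nM final 17-beta-estradiol for 16 hr at 37C. Beta-lactamase reporter read by FRET substrate fluorescence after 2 hours at room temperature.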

[13] = qHTS assay to identify small molecule agonists of the androgen receptor (AR) signaling pathway in the presence of an antagonist - cell viability counter screen (AID 1259379);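 further: MDA-kb2 human breast cancer cells carrying an MMTV luciferase reporter; series mostly up to about 92 µM; nearly all actives have a fitted effect of over 25% in size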
How it was run: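 Cytotoxicity is assessed by CellTiter-Fluor in MDA-kb2 cells carrying an MMTV-driven luciferase reporter. Cells receive 3.0uM nilutamide plus compounds at 15 concentrations and incubate 16 hr at 37C without CO2 before fluorescence reading.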

[14] = qHTS assay to identify small molecule agonists of the estrogen receptor beta (ER-beta) signaling pathway - cell viability counter screen (AID 1259380); further: nearly all actives have a fitted effect of over 30% in size; further: potency means the concentration at half of the fitted maximal effect
How it was run: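 Cytotoxicity is measured in parallel with the reporter screen: after 16 hr compound exposure at 37C and a 2 hr LiveBLAzer step, CellTiter-Glo is added to the same ER-beta-UAS-bla HEK293T wells and luminescence read after 30 min.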

[15] = qHTS assay to identify small molecule antagonists of the estrogen receptor beta (ER-beta) signaling pathway - cell viability counter screen (AID 1259382); further: series mostly up to about 92 µM; nearly all actives have a fitted effect of over 55% in size
How it was run: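 Cytotoxicity counter screen multiplexed with the beta-lactamase antagonist assay: GripTite HEK293T ER-beta-bla cells were treated 16 hr with test chemicals in the presence of 1nM 17-beta-estradiol, and viability was measured by CellTiter-Glo.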

[16] = biological target: Estrogen receptor (Homo sapiens) (UniProt P03372); assay: qHTS assay to identify small molecule agonists of the estrogen receptor alpha (ER-alpha) signaling pathway in the presence of an antagonist (AID 1259383; calls by dose curve; further: top concentration of the series differs between compounds; nearly all actives have a fitted effect of over 15% in size)
How it was run: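 Agonist-mode confirmation in the presence of the ER antagonist ICI-182,780 at 10.0nM final. Breast-derived VM7Luc4E2 reporter cells were exposed to compounds for 22hr, and ERE-driven luciferase was quantified by luminescence.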

[17] = qHTS assay to identify small molecule phospholipidosis (PLD) inducers (AID 1259344; active means well fitted curve in the direction sought with a large enough effect; an effect the other way counts as inactive or inconclusive)
How it was run: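 Read-out is LipidTOX Red fluorescence (ex 595/em 615) imaged in HepG2 cells after 24 h compound exposure at 37 C, with Hoechst nuclear counterstain (ex 352/em 461) allowing per-cell normalisation.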

[18] = biological target: Androgen receptor (Homo sapiens) (UniProt P10275); assay: qHTS assay to identify small molecule antagonists of the androgen receptor (AR) signaling pathway using the MDA cell line in the presence of 0.5 nM R1881 (AID 1259243); further: nearly all actives have a fitted effect of over 50% in size; further: potency means the concentration at half of the fitted maximal effect
Sequence of Androgen receptor (Homo sapiens) (P10275 whole entry, looked up): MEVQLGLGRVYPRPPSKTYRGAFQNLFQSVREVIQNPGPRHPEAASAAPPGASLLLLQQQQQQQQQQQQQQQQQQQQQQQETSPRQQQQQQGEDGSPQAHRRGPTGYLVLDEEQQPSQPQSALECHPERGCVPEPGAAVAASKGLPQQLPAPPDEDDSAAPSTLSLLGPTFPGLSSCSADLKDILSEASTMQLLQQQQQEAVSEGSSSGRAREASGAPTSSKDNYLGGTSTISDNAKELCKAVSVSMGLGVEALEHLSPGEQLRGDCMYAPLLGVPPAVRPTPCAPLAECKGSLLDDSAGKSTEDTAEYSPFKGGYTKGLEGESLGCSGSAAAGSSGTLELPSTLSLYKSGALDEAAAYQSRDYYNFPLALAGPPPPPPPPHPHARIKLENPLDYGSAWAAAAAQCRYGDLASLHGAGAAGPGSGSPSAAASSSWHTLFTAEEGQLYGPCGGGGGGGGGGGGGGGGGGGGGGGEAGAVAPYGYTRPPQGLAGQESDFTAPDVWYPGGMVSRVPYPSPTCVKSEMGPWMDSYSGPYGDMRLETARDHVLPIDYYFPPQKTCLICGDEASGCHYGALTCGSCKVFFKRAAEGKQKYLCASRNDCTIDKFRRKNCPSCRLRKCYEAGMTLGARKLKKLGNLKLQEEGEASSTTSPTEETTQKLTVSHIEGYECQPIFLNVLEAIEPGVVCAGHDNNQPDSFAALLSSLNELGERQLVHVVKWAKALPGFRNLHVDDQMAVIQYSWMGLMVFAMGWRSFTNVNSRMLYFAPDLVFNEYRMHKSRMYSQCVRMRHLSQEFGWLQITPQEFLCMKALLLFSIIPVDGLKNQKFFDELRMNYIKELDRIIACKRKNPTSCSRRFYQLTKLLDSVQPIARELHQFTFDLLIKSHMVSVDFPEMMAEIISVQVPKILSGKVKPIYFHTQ
How it was run: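 Stably transfected MDA-kb2 cells express luciferase from an MMTV promoter bearing both AR and GR response elements. Compounds plus 0.5 nM R1881 (final) were incubated 16 hr at 37C without CO2, then luminescence measured.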

[19] = biological target: Androgen receptor (Homo sapiens) (UniProt P10275); assay: qHTS assay to identify small molecule agonists of the androgen receptor (AR) signaling pathway in the presence of an antagonist (AID 1259381; calls by dose curve; further: nearly all actives have a fitted effect of over 15% in size)
How it was run: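 Agonist-mode confirmation screen: human MDA-kb2 cells stably expressing luciferase under an MMTV promoter bearing AR and GR response elements, co-treated with 3.0uM nilutamide (final). Luminescence measured after 16hr compound incubation.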

[20] = qHTS assay to identify small molecule agonists or antagonists of the thyroid stimulating hormone receptor (TSHR) signaling pathway - wild type cell line counter screen (AID 1259384; calls by dose curve)
How it was run: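 Wild-type Hek293 cells, 800/well, 18 h at 37C, then compound with Ro20-1724 for 30 min RT. cAMP by HTRF (cAMP-d2/anti-cAMP cryptate), 1 h RT, fluorescence read. 15 concentrations, triplicates.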

| SMILES | Potency [1] | Potency [2] | Potency [3] | Potency [4] | Potency [5] | outcome [6] | Potency [7] | Potency [8] | outcome [9] | Potency [10] | outcome [11] | Potency [12] | Potency [13] | Potency [14] | Potency [15] | Potency [16] | Potency [17] | Potency [18] | outcome [19] | Potency [20] |
| --- | --- | --- | --- | --- | --- | --- | --- | --- | --- | --- | --- | --- | --- | --- | --- | --- | --- | --- | --- | --- |
| C=C(C)OC(C)=O | inactive | inactive | inactive | inactive | inactive | inactive | inactive | inactive | inactive | inactive | inactive | inactive | inactive | inactive | inactive | inactive |  |  |  |  |
| NC(=O)c1ccc([N+](=O)[O-])cc1Cl | inactive | inactive | inactive |  | inactive | inactive | inactive | inactive | inactive | inactive | inactive | inactive | inactive | inactive | inactive |  | inactive |  |  |  |
| CC(C)CC(C)CC(O)CC(C)C (stereo not drawn) | inactive | inactive | inactive |  | inactive | inactive | inactive | inactive | inactive | inactive |  |  | inactive | inactive | inactive |  |  |  |  |  |
| OCCCc1ccccc1 | inactive | inactive | inactive | inactive | inactive | inactive | inactive | inactive | inactive | inactive | inactive | inactive | inactive | inactive | inactive | inactive | inactive |  |  |  |
| O=C1OC(c2ccc(O)cc2)(c2ccc(O)cc2)c2ccccc21 | inactive | inactive | inactive |  | inactive | inactive | inactive | 54.1 µM (active) and inactive | inactive | 3.83 µM (active) and 38.6 µM (active) and inactive |  | 15.4 µM (active) | inactive | 54.1 µM (active) and inactive | inactive |  | inactive | 48.6 µM (active) and inactive | inactive |  |
| CCn1cc(C(=O)O)c(=O)c2ccc(C)nc21 | inactive | inactive | inactive | inactive | inactive | inactive | inactive | inactive | inactive | inactive | inactive | inactive | inactive | inactive | inactive | inactive | inactive |  |  | inactive |
| CC(C)=CCC/C(C)=C/CO | inactive | inactive | inactive |  | inactive | inactive | inactive | inactive | inactive | inactive |  |  | inactive | inactive |  |  | inactive |  |  | inactive |
| C1CNCCN1 | inactive | inactive | inactive | inactive | inactive | inactive | inactive | inactive | inactive | 5.61 µM (active) and inactive | inactive | inactive | inactive | inactive | inactive | inactive | inactive |  |  | inactive |
| C[C@]12C[C@H](O)[C@H]3[C@@H](CCC4=CC(=O)CC[C@@]43C)[C@@H]1CC[C@@H]2C(=O)CO | inactive | inactive | inactive | inactive | inactive | inactive | inactive | inactive | inactive | 2.44 µM (active) and 344 nM (active) and 750 nM (active) | inactive | inactive | inactive | inactive | inactive | inactive | inactive |  |  | inactive |
| CN(C)Cc1cc(CN(C)C)c(O)c(CN(C)C)c1 | inactive | inactive |  | inactive | inactive | inactive | inactive | inactive | inactive | inactive |  |  | inactive | inactive | inactive | inactive |  | inactive | inactive |  |
| CC1(C)O[C@@H]2[C@@H](CO[C@@]3(COS(N)(=O)=O)OC(C)(C)O[C@@H]23)O1 | inactive | inactive | inactive | inactive | inactive | inactive | inactive | inactive | inactive | inactive | inactive | inactive | inactive | inactive |  | inactive | inactive |  |  |  |
| Cc1cccc2ccccc12 | inactive | inactive | inactive | inactive | inactive | inactive | inactive | inactive | inactive | inactive |  |  | inactive | inactive |  | inactive |  |  |  | inactive |
| Nc1cccc(N)c1 | inactive | inactive | inactive |  | inactive | inactive | inactive | inactive | inactive | inactive | inactive | inactive | inactive | inactive | inactive |  |  |  |  |  |
| N[C@@H](Cc1c[nH]c2ccccc12)C(=O)O | inactive | inactive | inactive |  | inactive | inactive | inactive | inactive | inactive | inactive | inactive | inactive | inactive | inactive | inactive |  |  |  |  | inactive |
| CC(C)Cc1ccc(C(C)C(=O)O)cc1 (stereo not drawn) | inactive | inactive | inactive | inactive | inactive | inactive | inactive | inactive | inactive | inactive | inactive | inactive | inactive | inactive |  | inactive | inactive |  |  |  |
